Screens (PubChem BioAssay)
A selection: hits, their analogues and other compounds. The true share with any hit is near 5%.
SENP8 block-1 = SENP8 protease inhibitors, primary screen, biochemical, luminescence. Sentrin-specific protease 8 (Homo sapiens), Q96LD8. purified SENP8, Z-RLRGG-aminoluciferin cleavage. inhibition, % at 10 µM. hit rate 1.2% among 330,000; in the data active = inhibition above about 50%
SENP7 inh = SENP7 protease inhibitors, primary screen, biochemical, luminescence, uHTS; Sentrin-specific protease 7 (Homo sapiens), Q9BQF6; recombinant SENP7, Z-RLRGG-aminoluciferin luminescence, 40 min; inhibition, % at 5 µM; hit rate 1.5% among 330,000;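 active = inhibition above about 50% at the single test dose, limit read from the data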;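 note: plate controls were DMSO with enzyme for no effect and no enzyme buffer wells for full effect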
SENP8 block-2 = human SENP8 protease inhibitors, primary screen, biochemical, fluorescence, Nedd8 protein substrate, uHTS; Sentrin-specific protease 8 (Homo sapiens), Q96LD8; recombinant SENP8; inhibition, % at 20 µM; hit rate 0.64% among 360,000; in the data active = inhibition mostly above about 40%, no sharp cut-off; inactive = mostly below about 27%
SENP6 inh = SENP6 protease inhibitors, primary screen, biochemical, luminescence, uHTS. Sentrin-specific protease 6 (Homo sapiens), Q9GZR1. Recombinant SENP6 catalytic domain, aminoluciferin luminescence. inhibition, % at 10 µM. hit rate 1.8% among 330,000. AID 2599, 2010;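 active = inhibition above about 50% at the single tested dose, limit read from the data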;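 note: plate controls were DMSO wells with enzyme for no effect and DMSO wells lacking enzyme for full effect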
AHR activator = AHR activators, primary screen, cell-based, luminescence, luciferase reporter, human; activation, % at 5 µM; AID 2796, 2010; hit rate 2.5% among 320,000; AHR-responsive luciferase reporter cells; Aryl hydrocarbon receptor (Homo sapiens), P35869; in the data active = activation above about 47%;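 note: 0% = vehicle wells and 100% = reference agonist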
EBI2 antag = EBI2 receptor antagonists, beta-arrestin recruitment, primary screen, cell-based, luminescence, 7a,25-OHC stimulation, uHTS | 7a,25-OHC stimulated | inhibition, % at 5 µM | hit rate 0.81% among 360,000 | AID 651636, 2012; in the data active = inhibition above about 38%;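 note: enzyme fragment complementation signal reports receptor beta-arrestin coupling in cells; 0% = agonist plus DMSO wells and 100% = wells without agonist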
Numbers without * were called inactive; i = inactive; · = no result given.

SMILES	SENP8 block-1	SENP7 inh	SENP8 block-2	SENP6 inh	AHR activator	EBI2 antag
C(=N\n1c2ccccc2c2ccccc21)/c1ccccc1	-14.5	-9.2	15.9	-4.4	65.4*	-15.7
COc1cc(N/N=C(\C)c2ccc(N)cc2)nc(-c2ccccc2)n1	-3.1	-5.0	-82.0	-15.3	46.1	30.1
O=C(N/N=C\c1ccco1)Nc1cccc(Cl)c1	3.1	4.5	4.0	12.1	51.7*	5.7
COc1ccc(NC(=O)Nc2ccon2)cc1OC	0.0	-9.3	5.3	-2.6	13.4	4.3
COc1ccc(-c2nc(C)c(C(C)=O)n2O)cc1OC	-0.2	0.8	-12.3	-18.9	48.2*	-5.9
O=C1CCC(C(=O)OCC(=O)N2N=C3/C(=C/c4ccccc4)CCCC3C2c2ccccc2)N1 (stereo unspecified)	-0.2	-1.2	-59.7	-3.7	72.7*	7.4
O=c1c2cc(Br)ccc2[nH]c(=S)n1Cc1ccccc1	-17.9	-4.8	13.7	-15.9	4.4	11.0
CCc1nc2c(OCCc3cccc(OC)c3)cccn2c1N(C)C(=O)c1cccs1	·	·	12.5	·	·	5.5
Cc1ccc(N2C(=O)c3ccccc3C2C(=O)c2ccc(O)cc2O)cc1 (stereo unspecified)	5.4	-0.7	3.0	-5.0	59.1*	-11.1
COC(=O)c1ccc(/C=C/C(=O)c2ccc(OC)cc2)cc1	-4.9	-8.5	6.1	-3.0	4.2	29.2
N#C/C(=C/c1cn(-c2ccccc2)nc1-c1cccc(OCc2ccccc2)c1)C(=O)NCCCn1ccnc1	-17.0	-3.1	-163.7	-7.4	13.5	29.2
COc1ccc(-c2nc(SCC(=O)NCc3ccco3)c(-c3ccccc3)[nH]2)cc1OC	7.1	-0.8	-198.1	-3.1	28.5	4.4
CCc1n[nH]c(=S)n1/N=C/c1cc(Br)c(OC)cc1OC	-3.0	-1.1	-21.7	7.2	76.5*	-9.2
Cc1cc(Br)cn2c(Cc3ccccc3)c(-c3ccc(C#N)cc3)nc12	·	·	-74.3	·	·	15.1
N=c1n(CC(=O)c2ccc(Br)s2)c2ccccc2n1Cc1ccccc1	-10.0	-4.1	13.2	-11.5	71.3*	2.4
COc1cccc(Nc2nc(-c3sc(N)nc3C)cs2)c1	-3.5	16.8	10.5	10.5	104.8*	2.1
C=CCSc1nc2ccccc2n1C(=O)/C=C/c1ccc(OC)c(OC)c1	·	·	-24.2	·	-2.1	45.9*
Cc1cc(-c2nn(-c3ccccc3F)cc2CN(C)CC(O)CO)c(C)s1 (stereo unspecified)	-4.2	4.0	15.7	-8.6	5.3	4.2
COC(=O)c1ccc2c(c1)C(=O)/C(=C/c1ccc(O)cc1)O2	·	·	-299.9	·	2.6	-2.2
CCn1c(=O)c(C(=O)NCc2cccnc2)c(O)c2ccccc21	-7.1	-2.3	-23.5	-4.8	55.9*	-1.0
COc1ccc(NC(=O)Nc2nnc(-c3ccco3)s2)cc1	-9.8	41.5	-78.3	9.4	64.4*	1.7
CC(C)(C)C1CCC(=NNC(=O)c2ccccc2-n2cccc2)CC1 (stereo unspecified)	-6.3	-5.9	-1.7	-11.3	70.5*	-3.7
CCCCNc1ccc2nsnc2c1[N+](=O)[O-]	-4.1	19.7	11.4	67.1*	1.7	9.0
CCCCNc1c(-c2ccc(-c3cccc(Cl)c3)cc2)nc2ccccn12	29.3	-4.6	i	45.8	55.8*	16.3
COc1ccccc1NC(=O)Nc1nc(CC(=O)Nc2cccc(F)c2)cs1	2.5	4.0	-4.0	-12.1	45.0	10.5
Cc1ccc2c(C(=O)CN3CCN(C(=O)c4ccco4)CC3)c(C)[nH]c2c1	-12.3	-1.1	11.7	-10.6	53.3*	19.4
O=C1c2cccc3cccc(c23)C(=O)N1CCc1ccccc1	0.0	0.9	-224.5	16.2	52.5*	25.9
Cn1c(C(=O)c2ccccc2[N+](=O)[O-])nc2ccccc21	-3.8	-7.0	3.9	-11.1	48.0*	-4.2
